Data as given in the supplement of paper PMC11732987, “Enantioselective OTUD7B fragment discovery through chemoproteomics screening and high-throughput optimisation” (Communications Chemistry, 2025).

Columns and labels:
Assay in all cases: log2 ratio of Biotin-Ahx-Ub-VS probe labelling (fragment/DMSO); higher = less target engagement (more negative = stronger competition), active = hit call of the paper (q ≤ 0.05, log2 ratio ≤ -1)
Details in all cases: compound concentration: 200 uM; treatment time: 3 h
[1] = biological target: T1, USP42 (UniProt Q9H9J4)
T1 sequence (whole entry): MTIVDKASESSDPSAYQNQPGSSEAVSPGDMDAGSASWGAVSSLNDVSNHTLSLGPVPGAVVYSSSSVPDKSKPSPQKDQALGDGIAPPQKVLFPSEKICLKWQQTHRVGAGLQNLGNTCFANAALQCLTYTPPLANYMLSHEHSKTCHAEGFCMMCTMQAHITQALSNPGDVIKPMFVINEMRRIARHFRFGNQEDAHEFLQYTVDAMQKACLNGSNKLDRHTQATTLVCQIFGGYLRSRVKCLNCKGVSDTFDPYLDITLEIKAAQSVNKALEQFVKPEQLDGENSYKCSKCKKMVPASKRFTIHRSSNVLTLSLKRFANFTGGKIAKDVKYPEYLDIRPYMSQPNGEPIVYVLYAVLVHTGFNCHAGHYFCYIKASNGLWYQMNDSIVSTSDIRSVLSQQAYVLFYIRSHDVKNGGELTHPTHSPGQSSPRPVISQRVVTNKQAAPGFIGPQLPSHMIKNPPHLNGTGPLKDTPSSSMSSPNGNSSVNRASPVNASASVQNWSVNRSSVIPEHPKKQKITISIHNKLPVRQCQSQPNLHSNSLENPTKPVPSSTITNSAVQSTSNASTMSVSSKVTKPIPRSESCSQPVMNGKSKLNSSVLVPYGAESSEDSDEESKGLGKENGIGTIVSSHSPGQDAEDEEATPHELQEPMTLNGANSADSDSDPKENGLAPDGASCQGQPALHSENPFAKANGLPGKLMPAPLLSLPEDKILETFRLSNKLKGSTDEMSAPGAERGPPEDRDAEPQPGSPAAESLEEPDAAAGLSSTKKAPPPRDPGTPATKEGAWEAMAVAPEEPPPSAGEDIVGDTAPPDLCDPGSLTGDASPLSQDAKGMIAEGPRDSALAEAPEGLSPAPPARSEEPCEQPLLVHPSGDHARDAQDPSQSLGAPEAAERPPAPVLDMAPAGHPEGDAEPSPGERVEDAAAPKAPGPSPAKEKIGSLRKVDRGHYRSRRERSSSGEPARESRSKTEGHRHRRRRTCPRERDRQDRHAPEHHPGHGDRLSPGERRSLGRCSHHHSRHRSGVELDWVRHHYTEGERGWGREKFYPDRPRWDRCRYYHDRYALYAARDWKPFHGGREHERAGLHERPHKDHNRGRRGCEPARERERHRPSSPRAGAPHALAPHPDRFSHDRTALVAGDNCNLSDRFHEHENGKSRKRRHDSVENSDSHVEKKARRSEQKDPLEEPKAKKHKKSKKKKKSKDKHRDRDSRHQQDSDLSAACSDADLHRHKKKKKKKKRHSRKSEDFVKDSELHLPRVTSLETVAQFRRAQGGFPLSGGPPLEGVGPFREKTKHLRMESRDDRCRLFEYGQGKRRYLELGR
Method in brief: (§1)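 Global-median-normalised Spectronaut label-free quantities were compared by unpaired t-test, and values are average log2 ratios of fragment over vehicle. Only proteins with ≥2 unique peptides were used. HEK293T lysate (495 µg per sample) was treated in triplicate with fragment at 200 µM or vehicle for 3 h and then with Biotin-Ahx-Ub-VS at 0.5 µM final for 1 h. Labelled DUBs were then NeutrAvidin-enriched, digested with LysC and trypsin, and run by diaPASEF LC-MS/MS.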

[2] = biological target: USP46 (UniProt P62068)
Chain of USP46 (P62068 whole entry): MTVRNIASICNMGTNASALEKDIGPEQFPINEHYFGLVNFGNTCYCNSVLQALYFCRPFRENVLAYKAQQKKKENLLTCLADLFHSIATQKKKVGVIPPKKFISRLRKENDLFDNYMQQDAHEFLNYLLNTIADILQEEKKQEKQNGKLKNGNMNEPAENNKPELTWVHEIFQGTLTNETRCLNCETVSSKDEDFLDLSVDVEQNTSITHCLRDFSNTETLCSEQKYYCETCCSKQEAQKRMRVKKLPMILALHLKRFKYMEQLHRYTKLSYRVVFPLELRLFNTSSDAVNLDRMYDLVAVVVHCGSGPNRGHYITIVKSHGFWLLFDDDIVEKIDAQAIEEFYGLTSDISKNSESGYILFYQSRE
Method in brief: as §1

[3] = biological target: T2, USP47 (UniProt Q96K76)
T2 sequence (whole entry): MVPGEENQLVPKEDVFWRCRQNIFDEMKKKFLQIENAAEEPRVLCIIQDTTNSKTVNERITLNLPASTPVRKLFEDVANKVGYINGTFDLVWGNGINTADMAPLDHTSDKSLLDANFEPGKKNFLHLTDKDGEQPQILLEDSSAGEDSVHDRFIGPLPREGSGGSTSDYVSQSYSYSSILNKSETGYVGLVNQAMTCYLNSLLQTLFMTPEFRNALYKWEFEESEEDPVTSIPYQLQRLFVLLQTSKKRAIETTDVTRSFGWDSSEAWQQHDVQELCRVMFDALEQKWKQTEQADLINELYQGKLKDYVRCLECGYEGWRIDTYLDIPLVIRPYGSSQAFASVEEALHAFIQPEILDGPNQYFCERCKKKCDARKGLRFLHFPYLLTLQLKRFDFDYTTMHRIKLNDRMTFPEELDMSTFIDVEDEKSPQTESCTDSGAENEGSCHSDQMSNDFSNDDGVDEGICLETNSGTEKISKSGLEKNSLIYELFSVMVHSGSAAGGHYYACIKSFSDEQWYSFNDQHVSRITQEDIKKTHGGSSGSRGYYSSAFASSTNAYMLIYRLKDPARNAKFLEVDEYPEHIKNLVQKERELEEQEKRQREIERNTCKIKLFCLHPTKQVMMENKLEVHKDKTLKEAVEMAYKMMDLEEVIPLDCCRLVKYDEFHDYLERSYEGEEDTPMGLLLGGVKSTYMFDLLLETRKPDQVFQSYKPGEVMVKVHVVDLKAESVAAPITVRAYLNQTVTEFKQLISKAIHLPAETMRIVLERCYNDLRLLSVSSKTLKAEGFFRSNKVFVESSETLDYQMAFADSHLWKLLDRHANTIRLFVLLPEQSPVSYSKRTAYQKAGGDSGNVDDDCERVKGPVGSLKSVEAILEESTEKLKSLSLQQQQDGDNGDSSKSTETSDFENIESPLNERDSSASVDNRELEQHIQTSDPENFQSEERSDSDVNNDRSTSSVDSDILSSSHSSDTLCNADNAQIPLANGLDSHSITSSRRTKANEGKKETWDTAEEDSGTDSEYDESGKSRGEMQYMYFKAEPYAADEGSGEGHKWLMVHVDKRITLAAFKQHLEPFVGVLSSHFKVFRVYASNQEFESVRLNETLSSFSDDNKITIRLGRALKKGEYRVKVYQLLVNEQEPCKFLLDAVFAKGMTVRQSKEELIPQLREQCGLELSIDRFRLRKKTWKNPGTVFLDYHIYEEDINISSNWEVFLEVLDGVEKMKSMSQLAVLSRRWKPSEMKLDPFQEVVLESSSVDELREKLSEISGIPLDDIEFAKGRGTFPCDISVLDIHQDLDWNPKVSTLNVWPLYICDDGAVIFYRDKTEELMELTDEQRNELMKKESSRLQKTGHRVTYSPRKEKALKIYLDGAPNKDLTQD
Method in brief: as §1

[4] = biological target: T3, USP48 (UniProt Q86UV5)
T3 sequence (whole entry): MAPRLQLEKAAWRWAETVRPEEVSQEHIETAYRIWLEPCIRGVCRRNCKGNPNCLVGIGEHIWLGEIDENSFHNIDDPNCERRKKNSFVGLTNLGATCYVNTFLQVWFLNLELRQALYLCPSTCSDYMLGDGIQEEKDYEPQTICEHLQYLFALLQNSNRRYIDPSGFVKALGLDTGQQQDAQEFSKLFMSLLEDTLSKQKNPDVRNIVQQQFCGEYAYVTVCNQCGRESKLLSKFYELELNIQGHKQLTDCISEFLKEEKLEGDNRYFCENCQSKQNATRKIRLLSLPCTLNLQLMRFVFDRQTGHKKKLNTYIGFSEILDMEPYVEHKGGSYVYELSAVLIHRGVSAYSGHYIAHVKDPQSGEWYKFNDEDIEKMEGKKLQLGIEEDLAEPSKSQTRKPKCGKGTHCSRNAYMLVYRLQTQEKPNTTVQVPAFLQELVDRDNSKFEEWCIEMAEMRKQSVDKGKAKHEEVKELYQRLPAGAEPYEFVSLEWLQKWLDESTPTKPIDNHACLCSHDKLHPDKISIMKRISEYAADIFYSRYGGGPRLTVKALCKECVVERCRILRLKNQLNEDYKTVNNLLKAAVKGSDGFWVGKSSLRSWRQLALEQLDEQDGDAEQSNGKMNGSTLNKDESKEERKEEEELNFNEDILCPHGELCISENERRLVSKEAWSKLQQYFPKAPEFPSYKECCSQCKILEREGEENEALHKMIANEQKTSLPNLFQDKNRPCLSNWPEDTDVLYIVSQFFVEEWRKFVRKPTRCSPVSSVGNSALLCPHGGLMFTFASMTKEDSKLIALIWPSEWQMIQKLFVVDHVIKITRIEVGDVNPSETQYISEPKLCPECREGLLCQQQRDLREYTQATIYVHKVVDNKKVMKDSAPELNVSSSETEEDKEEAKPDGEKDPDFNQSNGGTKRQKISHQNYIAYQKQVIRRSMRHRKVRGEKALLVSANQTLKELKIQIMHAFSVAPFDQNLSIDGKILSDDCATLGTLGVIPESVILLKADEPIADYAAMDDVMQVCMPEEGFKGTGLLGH
Method in brief: as §1

[5] = biological target: T4, USP5 (UniProt P45974)
T4 sequence (whole entry): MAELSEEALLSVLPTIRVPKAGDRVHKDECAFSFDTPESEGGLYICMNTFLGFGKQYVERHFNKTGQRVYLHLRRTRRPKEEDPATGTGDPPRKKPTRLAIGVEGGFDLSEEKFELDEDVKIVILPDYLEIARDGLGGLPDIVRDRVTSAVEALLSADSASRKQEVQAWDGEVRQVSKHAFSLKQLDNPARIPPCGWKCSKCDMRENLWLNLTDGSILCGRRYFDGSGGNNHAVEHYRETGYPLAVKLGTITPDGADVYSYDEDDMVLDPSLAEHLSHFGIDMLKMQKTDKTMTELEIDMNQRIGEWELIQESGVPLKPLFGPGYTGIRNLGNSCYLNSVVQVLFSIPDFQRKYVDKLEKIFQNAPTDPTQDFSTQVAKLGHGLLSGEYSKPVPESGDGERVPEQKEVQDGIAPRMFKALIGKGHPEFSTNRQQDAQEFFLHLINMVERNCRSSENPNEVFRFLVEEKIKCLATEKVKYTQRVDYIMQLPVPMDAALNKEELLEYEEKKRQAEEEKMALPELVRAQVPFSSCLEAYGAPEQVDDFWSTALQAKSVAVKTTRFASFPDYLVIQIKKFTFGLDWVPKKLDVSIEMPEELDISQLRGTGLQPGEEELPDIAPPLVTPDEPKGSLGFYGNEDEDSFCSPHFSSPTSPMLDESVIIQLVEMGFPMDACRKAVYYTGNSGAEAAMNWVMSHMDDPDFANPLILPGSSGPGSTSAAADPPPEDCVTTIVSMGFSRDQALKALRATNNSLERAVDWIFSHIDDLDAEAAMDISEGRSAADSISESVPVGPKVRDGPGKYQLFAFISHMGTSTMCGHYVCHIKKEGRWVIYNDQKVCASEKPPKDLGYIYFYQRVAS
Method in brief: as §1

[6] = biological target: USP54 (UniProt Q70EL1)
Chain of USP54 (Q70EL1 whole entry): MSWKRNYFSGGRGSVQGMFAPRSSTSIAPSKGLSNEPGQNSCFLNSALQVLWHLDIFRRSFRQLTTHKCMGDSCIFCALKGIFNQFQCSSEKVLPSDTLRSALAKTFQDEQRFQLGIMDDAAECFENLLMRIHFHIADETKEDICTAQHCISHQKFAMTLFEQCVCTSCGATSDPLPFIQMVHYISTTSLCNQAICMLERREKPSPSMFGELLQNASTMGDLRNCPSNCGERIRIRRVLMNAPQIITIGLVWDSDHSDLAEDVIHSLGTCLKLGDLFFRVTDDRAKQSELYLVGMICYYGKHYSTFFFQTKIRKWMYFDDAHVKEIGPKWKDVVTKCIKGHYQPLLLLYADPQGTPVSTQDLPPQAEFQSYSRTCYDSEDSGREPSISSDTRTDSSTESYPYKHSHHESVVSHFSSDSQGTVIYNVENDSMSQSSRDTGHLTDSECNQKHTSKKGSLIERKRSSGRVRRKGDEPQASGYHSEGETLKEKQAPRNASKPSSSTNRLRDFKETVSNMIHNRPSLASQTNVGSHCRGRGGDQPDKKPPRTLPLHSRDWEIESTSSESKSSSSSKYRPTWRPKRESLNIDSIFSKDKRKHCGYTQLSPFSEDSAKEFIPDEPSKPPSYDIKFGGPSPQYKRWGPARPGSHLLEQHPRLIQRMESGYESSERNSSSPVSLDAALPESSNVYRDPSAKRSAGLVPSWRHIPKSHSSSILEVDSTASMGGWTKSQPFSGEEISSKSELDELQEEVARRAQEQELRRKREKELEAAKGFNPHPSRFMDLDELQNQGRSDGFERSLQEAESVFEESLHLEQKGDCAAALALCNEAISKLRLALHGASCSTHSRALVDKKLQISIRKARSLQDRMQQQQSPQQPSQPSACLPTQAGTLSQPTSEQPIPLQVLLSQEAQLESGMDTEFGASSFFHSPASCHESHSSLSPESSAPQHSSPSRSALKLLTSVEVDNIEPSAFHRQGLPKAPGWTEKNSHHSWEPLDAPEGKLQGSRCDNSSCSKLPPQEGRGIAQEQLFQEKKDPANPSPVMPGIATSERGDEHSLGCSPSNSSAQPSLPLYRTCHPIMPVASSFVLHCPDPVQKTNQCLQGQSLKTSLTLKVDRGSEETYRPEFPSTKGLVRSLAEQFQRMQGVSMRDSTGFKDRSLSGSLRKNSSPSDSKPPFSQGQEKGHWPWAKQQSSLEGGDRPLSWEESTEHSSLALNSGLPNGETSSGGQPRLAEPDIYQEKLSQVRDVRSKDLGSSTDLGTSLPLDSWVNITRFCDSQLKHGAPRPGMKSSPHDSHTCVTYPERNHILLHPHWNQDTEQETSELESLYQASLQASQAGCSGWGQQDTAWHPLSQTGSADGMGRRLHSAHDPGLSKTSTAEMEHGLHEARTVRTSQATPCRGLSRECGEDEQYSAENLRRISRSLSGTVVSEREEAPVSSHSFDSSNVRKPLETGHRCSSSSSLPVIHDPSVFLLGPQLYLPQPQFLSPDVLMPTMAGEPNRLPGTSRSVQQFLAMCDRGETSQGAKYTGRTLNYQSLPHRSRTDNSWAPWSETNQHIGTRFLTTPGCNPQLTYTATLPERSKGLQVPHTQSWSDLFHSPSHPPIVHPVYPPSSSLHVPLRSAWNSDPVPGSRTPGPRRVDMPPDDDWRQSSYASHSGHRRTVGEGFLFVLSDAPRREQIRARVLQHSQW
Method in brief: as §1

[7] = biological target: USP7 (UniProt Q93009)
Method in brief: as §1

[8] = biological target: T5, USP8 (UniProt P40818)
T5 sequence (whole entry): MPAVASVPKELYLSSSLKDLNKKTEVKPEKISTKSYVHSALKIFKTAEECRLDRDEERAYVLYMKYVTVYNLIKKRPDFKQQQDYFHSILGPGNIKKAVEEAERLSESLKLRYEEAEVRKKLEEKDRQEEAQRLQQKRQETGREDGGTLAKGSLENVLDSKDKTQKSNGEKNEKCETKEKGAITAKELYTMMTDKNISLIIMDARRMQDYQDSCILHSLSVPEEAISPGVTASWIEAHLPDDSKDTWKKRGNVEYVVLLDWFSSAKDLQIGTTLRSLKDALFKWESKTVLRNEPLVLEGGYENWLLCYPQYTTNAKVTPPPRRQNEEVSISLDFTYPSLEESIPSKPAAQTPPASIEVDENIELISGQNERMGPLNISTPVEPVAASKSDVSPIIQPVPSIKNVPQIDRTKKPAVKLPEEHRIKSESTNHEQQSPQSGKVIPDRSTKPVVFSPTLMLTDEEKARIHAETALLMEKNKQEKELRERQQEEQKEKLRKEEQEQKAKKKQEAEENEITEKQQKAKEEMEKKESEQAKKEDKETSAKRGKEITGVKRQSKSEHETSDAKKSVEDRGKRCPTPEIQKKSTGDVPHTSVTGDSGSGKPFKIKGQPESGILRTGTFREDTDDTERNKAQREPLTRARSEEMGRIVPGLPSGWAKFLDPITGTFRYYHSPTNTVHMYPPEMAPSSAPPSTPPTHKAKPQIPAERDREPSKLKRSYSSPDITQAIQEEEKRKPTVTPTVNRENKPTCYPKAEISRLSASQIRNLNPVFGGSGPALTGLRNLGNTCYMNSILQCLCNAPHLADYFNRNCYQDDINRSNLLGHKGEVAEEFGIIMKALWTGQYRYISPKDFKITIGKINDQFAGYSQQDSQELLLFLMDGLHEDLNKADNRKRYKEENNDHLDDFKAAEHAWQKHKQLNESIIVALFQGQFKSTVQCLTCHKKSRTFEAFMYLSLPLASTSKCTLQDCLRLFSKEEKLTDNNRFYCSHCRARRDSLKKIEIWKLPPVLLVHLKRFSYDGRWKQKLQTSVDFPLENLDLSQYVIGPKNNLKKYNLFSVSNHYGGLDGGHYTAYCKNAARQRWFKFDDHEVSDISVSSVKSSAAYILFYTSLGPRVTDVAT
Method in brief: as §1

[9] = biological target: USP9X (UniProt Q93008)
Chain of USP9X (Q93008 whole entry): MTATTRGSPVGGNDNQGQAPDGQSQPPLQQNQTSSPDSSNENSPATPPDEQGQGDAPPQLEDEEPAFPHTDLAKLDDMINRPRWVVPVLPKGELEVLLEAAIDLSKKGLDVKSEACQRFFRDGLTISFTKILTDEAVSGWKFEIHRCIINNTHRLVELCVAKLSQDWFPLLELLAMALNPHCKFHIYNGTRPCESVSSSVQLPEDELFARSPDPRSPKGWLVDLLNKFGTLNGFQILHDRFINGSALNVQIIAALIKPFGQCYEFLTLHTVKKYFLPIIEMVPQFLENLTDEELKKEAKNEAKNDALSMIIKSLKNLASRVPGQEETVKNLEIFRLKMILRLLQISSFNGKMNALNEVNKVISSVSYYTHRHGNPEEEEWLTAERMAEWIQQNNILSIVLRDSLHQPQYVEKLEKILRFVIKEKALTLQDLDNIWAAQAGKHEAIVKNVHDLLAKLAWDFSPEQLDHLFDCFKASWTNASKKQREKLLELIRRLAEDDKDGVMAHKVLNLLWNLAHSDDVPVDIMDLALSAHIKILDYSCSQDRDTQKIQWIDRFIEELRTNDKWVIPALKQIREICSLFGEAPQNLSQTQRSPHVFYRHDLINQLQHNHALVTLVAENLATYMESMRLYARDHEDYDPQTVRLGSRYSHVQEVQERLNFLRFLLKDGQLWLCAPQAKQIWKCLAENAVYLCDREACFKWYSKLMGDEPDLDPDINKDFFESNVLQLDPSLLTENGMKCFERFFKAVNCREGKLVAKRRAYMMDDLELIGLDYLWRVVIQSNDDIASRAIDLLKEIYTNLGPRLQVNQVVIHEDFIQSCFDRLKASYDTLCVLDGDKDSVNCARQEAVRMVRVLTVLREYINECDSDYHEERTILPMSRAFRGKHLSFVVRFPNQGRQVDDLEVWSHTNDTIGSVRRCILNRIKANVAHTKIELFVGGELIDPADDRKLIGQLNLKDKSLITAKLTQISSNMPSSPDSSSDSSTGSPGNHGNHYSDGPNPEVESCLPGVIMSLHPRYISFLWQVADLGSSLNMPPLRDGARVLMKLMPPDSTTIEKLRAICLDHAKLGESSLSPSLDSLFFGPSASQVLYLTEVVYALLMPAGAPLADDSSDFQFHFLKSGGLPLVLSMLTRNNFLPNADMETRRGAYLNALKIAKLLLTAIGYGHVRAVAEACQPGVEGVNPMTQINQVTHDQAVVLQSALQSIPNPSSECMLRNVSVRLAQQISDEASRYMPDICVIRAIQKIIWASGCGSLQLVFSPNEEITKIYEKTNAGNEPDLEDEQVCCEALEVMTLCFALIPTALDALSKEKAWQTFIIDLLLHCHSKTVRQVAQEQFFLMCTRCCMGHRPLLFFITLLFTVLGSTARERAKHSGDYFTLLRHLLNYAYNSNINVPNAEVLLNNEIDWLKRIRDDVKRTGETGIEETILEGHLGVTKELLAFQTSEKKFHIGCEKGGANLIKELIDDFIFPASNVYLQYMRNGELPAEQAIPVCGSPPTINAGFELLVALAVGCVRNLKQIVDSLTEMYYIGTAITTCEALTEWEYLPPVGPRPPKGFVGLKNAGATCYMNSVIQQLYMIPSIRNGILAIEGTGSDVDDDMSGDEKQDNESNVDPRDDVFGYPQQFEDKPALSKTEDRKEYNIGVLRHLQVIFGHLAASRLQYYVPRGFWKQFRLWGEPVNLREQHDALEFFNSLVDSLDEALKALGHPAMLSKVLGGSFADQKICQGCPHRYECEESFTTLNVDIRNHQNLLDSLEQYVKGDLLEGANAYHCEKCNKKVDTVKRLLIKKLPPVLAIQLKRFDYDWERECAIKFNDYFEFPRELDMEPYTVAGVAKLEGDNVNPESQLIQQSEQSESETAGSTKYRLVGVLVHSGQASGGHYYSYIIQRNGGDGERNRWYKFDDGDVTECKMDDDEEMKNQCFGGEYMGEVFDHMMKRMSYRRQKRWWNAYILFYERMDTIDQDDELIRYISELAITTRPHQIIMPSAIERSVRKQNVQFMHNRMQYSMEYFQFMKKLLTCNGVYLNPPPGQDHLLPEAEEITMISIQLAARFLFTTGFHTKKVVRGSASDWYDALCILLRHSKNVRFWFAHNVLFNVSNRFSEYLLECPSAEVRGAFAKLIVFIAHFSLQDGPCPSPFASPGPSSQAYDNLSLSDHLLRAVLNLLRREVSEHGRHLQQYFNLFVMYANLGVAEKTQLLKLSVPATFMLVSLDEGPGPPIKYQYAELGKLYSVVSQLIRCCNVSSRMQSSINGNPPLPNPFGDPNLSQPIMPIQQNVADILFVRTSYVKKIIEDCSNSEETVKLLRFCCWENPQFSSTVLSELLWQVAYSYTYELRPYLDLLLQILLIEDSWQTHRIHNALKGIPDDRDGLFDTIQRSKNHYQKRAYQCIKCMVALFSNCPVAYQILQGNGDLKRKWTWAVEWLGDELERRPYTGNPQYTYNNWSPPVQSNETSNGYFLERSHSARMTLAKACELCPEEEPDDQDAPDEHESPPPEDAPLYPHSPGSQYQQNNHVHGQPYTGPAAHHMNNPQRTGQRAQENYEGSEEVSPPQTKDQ
Method in brief: as §1

[10] = biological target: UniProt O00487
Chain of UniProt O00487 (O00487 whole entry): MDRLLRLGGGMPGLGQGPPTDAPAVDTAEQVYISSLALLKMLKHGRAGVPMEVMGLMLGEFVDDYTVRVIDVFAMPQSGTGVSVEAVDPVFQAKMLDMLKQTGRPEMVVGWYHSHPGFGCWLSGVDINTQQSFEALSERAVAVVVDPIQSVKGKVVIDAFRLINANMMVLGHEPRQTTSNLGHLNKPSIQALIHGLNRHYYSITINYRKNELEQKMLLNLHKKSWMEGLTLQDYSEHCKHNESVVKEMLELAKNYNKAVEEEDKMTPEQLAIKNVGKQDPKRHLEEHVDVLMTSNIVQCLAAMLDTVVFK
Method in brief: as §1

Measured: log2 ratio of Biotin-Ahx-Ub-VS probe labelling

Cl.Cn1nc2c(c1CNC(=O)CCl)CCCC2
inactive: [1] -0.241 | [2] 0.117 | [3] 0.0138 | [4] -0.0889 | [5] 0.0696 | [6] 0.268 | [7] -0.055 | [8] -0.598 | [9] -0.188 | [10] 0.0603

Cc1ncsc1CCNC(=O)CCl
inactive: [1] 0.0552 | [2] 0.359 | [3] 0.687 | [4] 0.00776 | [5] 0.325 | [6] 0.227 | [7] 0.0797 | [8] 0.298 | [9] -0.0257 | [10] 0.339
